Hits are enriched below; roughly 6.4% of the tested compounds scored in any of these assays.
Gal4-VP16 FLuc: inhibits Gal4-VP16 luciferase reporter, ROR gamma counter-screen. Drosophila S2 Gal4-VP16 UAS-luciferase, luminescence, 20 h. AID 2546. Potency, µM (titrated, usually from 53.6 µM), inactives show at the top dose activity, negative = inhibition, hits mostly inhibitors. 3.5% of 310,000 active;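 note: Gal4-VP16 expression switched on by copper sulfate through the metallothionein promoter; nearly all actives have a fitted effect of over 50% in size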
RORg inh: blocks mouse ROR gamma transcriptional activity | 5.4% of 310,000 active | AID 2551 | P51450 | Potency, µM (doses to about 53.6 µM), for the others: top-dose activity change, negative = inhibition, hits mostly inhibitors | Drosophila S2 Gal4-RORgamma UAS-luciferase reporter, 20 h; note: nearly all actives have a fitted effect of over 60% in size
Target sequence (P51450 whole entry, looked up, the tested form may be a part): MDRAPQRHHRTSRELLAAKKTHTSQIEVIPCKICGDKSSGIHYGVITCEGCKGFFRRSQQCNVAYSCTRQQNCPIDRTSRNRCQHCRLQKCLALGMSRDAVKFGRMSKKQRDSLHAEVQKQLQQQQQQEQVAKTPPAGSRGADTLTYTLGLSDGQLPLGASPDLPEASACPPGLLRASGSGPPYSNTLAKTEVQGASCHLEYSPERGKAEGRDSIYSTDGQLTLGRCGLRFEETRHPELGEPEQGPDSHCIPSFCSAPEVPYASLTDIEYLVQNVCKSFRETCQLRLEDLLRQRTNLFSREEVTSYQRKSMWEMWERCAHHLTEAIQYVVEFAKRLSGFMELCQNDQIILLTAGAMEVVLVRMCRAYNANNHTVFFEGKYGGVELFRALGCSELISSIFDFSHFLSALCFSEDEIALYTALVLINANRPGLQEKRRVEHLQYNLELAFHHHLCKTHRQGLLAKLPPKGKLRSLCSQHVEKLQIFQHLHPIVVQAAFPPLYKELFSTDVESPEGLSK
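ROR gamma transcriptional activity was tracked as Gal4-UAS luciferase output in stably transfected Drosophila Schneider cells, with compound added 1 hr before 700 uM copper sulfate induction and a 20 hr ambient-temperature incubation.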
Luc counter: blocks Kinase-Glo luciferase, a counter-screen artifact; AID 1379; Q27757; Kinase-Glo luciferase, ATP luminescence, 8 min; 0.28% of 200,000 active; Potency, µM (titrated, usually from 38.3 µM), inactives show at the highest dose activity change, negative = inhibition, hits mostly inhibitors; note: nearly all actives have a fitted effect of over 60% in size
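Luminescence was the read-out, taken after 8-minute incubation at ambient temperature. Luciferase turned over luciferin with 10 uM ATP in imidazole pH 7.2 buffer containing KCl, MgCl2, Tween 20 and BSA.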
Active calls of the source: *; ? = inconclusive; nt = no result given; [ ] = dose if it differs, or a comment. Calls come from the whole dose curve; as a rule, active = well fitted curve in the direction sought with a large enough effect; inconclusive = small, poorly fitted or top-dose-only effect, or another doubt; inactive = no such curve, though single readings can be large; an effect the other way counts as inactive or inconclusive. % is set by controls: 0 for no effect and ±100 for the full control effect; potency is the fitted concentration of half-maximal effect.

SMILES | Gal4-VP16 FLuc | RORg inh | Luc counter
CCOc1ccc(NC(=S)NN2CCN(C)CC2)cc1 | -4.9% | 7.1% | 0.1%
COc1ccc(N2CCN(C(=S)Nc3ccc(C)cc3)CC2)cc1 | -2.2% | 10µM* | 3.0%
C=CCOC(=O)N[C@H](c1ccccc1)C(C(C)=O)C(C)=O | -1.3% | -5.4% | 4.6%
CCCCc1ccc(NC(=S)Nc2ccc(Cl)c(S(=O)(=O)N(C)C)c2)cc1 | ? | 11.2µM* | -0.2%
Cc1ccc(NC(=S)c2nc3ccccc3[nH]2)cc1 | 7.94µM* | 3.16µM* | -20.9%
Cc1ccc(C2N(C)C(=O)c3ccccc3N2C)cc1 (centres undefined) | -3.0% | 20.9% | nt
Cc1cccc(C(=O)N/C(=C\c2ccc(C)o2)C(=O)O)c1 | -2.6% | 23.6% | nt
C=CCNc1nnc(Cl)c2ccccc12 | 1.1%[0.365 µM] | -10.6% | 4.2%
CCCCC(=O)Nc1ccc(C(=O)N(CC)c2ccccc2C)cc1 | -1.1% | 2.24µM* | 3.2%
O=C(CS(=O)c1ccccc1[N+](=O)[O-])Oc1ccc(Br)cc1 (centres undefined) | -18.5% | 2.5% | nt
S=c1[nH]nc(Cc2cccs2)n1-c1cccc2ccccc12 | ? | 3.98µM* | 1.8%
S=C1NCCOCCNC(=S)NCCOCCOCCN1 | -7.3% | -1.1% | -1.2%
COc1ccccc1CNC(=O)C1CCN(S(=O)(=O)c2ccc3c(c2)NC(=O)CO3)CC1 | 7.4% | 15.3% | nt
Cc1cccc(-c2cc3c(nn2)-c2ccccc2C3=O)c1 | ? | -15.3% | ?
O=C(NC1CCCCC1)c1c2c(nc3ccccc13)CCC2 | 10.6% | -1.1% | -1.7%
Cn1c2c(c(=O)n(C)c1=O)CN(CCc1ccccc1)CN2 | 1.8% | -30.3% | -4.5%
Cc1ccc(Sc2ccc(NC(=O)CCl)cc2)c(C)c1 | 5.01µM* | 2.82µM* | -6.2%
O=C(Nc1ccc(F)cc1)Nc1nnc(Cc2ccccc2F)s1 | 28.0% | -5.6%[1.91 µM] | nt
Cc1ccc(C(=O)NC(=S)NNC(=O)CCN2CCOCC2)cc1 | -12.5% | 11.2µM* | 7.1%
Cc1cc(C)cc(NC(=S)Nc2cccc3cnccc23)c1 | ? | 12.6µM* | 2.1%
C[n+]1cccc(C(=O)N/N=C/c2ccc3c(c2)OCO3)c1 | -7.3% | 5.3% | nt
S=C1NCN(Cc2ccccc2)CN1 | -0.1% | 2.3% | nt
CC(C)(C)c1ccc(CN(Cc2ccco2)Cc2nnnn2C2CCCC2)cc1 | 2.82µM* | 36.1% | -8.1%
COc1ccc2[nH]c(C)c(CCNC(=S)Nc3cccc(C)c3)c2c1 | 20µM* | 5.01µM* | -1.9%
Cc1cc(C)c(C(=O)/C=C/c2ccc(C(C)C)cc2)c(=O)[nH]1 | 31.6µM* | ? | -0.4%
SMILES | Gal4-VP16 FLuc | RORg inh | Luc counter
CCN(CC)N=Nc1ccc(S(=O)(=O)Nc2nc(C)cc(C)n2)cc1 | -6.4% | 1.5% | nt
CCC(=O)N1CCN(c2nc(CC)nc3sc4c(c23)CCCC4)CC1 | 1.0% | 13.0% | nt
CC(=O)Nc1ccc(NCc2cccs2)cc1 | ? | 13.6% | nt
COc1cc(C(=O)O/N=C(\N)Cc2ccc([N+](=O)[O-])cc2)cc(OC)c1OC | ? | -17.7% | nt
COC(=O)c1nn(-c2ccc(OC)cc2)c(=O)cc1O | -9.7% | 4.3% | -1.4%
Cc1sc2ncnc(SCC(=O)c3ccc(O)cc3O)c2c1C | ? | 12.6µM* | nt
COCc1cc(C(C)=O)ccc1OCC(=O)Nc1ccc(NC(C)=O)cc1 | -6.1% | 2.2% | nt
COc1ccc(OCC(O)CNC(=O)/C=C/c2cccc([N+](=O)[O-])c2)cc1 (centres undefined) | -2.7% | ? | 2.0%
C[C@@H](/C=C/c1ccc2ccccc2c1)C1COC(=O)C[C@H]1O (some centres undefined) | -25.8% | -14.6% | nt
COc1ccc(OC)c(C2=Nn3c(nnc3-c3cccc(OC)c3OC)SC2)c1 | 0.3% | -1.1% | nt
Cc1cc(OCC(=O)N2CCC(O)CC2)c2c(C)cc(=O)oc2c1 | 0.7% | -2.0% | nt
CC(C)c1nnc(NC(=O)CCC(=O)NCc2ccccc2Cl)s1 | -1.1% | -7.8% | nt
Cc1nnsc1NC(=O)OCc1ccc(Cl)cc1Cl | -8.6% | ? | -4.8%
Cc1cc(C)c(N=C2C(=O)Nc3ccccc32)c(C)c1 | -2.2% | -33.4% | nt
Nc1nonc1NC(=O)NN=C1CCCCC1 | 2.3% | 17.8% | 0.0%
Cc1ccc2nc(SCC(=O)N3CCOCC3)[nH]c2c1 | ? | -43.6% | -2.3%
COc1cccc(-c2noc(CCC(=O)NCC3CCCO3)n2)c1 (centres undefined) | -19.3% | 14.8% | 3.5%
CCOC(=O)c1c(/N=C/N(C)C)sc(/C=N/Nc2ccccc2)c1-c1ccc(Cl)cc1 | -20.3% | 30.7% | -3.1%
CCNc1ccc(Br)cc(C(=O)/C=C/c2ccc(Cl)cc2Cl)c1=O | 12.6µM* | 5.01µM* | -3.6%
O=C(NC(=S)Nc1ccc(N2CCCC2)cc1)c1ccc(F)cc1 | 5.62µM* | 2.51µM* | nt
O=C(Nc1ccc(-c2nc3ccccc3o2)cc1)c1cc(-n2cnnc2)ccc1Cl | ? | ? | 3.4%
N#Cc1c(N)[nH]c(=S)c(C#N)c1-c1ccccc1 | ? | 10µM* | 11.8%
O=C(N/N=C\c1ccc(OC(=O)c2cccs2)cc1)c1ccc(Cl)cc1 | -14.7% | -4.8% | -1.0%
Cc1ccc(-c2cc(C(=O)N3CCOCC3)no2)cc1 | 14.1µM* | 7.94µM* | nt
CCOC(=O)C1=C(C)NC(=S)NC1c1ccc(OC(=O)c2ccco2)cc1 (centres undefined) | -8.9% | -11.0% | 3.2%
SMILES | Gal4-VP16 FLuc | RORg inh | Luc counter
COc1ccc(N(CC(=O)Nc2ccccc2F)S(=O)(=O)c2ccc(C)c([N+](=O)[O-])c2)cc1 | 18.7% | -10.8% | 0.0%
CC1CCCCN1CCCNC(=O)CCCN1C(=O)c2cccnc2Sc2ccccc21 (centres undefined) | -1.4% | 4.6% | nt
CC1(C)C(=O)OC(/C=C\c2cccc([N+](=O)[O-])c2)C(C)(C)C1=O (centres undefined) | 6.8%[10 µM] | 15.8% | -2.3%
CCOC(=O)Cc1csc(NC(=O)c2ccc3ncsc3c2)n1 | 16.6% | -19.1% | nt
O=C(N/N=C/c1cn(-c2ccccc2)nc1-c1cccs1)c1ccc(Cl)cc1 | 5.01µM* | 2.51µM* | -5.5%
CCOc1ccccc1NS(=O)(=O)c1c(C)[nH]c(C)c1C(=O)N1CCCCC1 | -11.6% | -11.3% | nt
S=c1[nH]nc(-c2ccco2)n1/N=C/c1ccc(Cl)cc1 | 3.98µM* | 4.47µM* | 1.2%
Cc1ccc2nc(SC(C(=O)Nc3ccc(F)cc3)c3ccccc3)[nH]c2c1 (centres undefined) | ? | 12.6µM* | 4.0%
NC(=S)N/N=C\c1c2ccccc2cc2ccccc12 | ? | -145.8% | nt
CC(C)(C)c1ccc(/C=N/Nc2ccc(C(=O)O)cc2)cc1 | 17.8µM* | 0.02µM* | 0.0%
COc1ccc(-c2c(NC(=O)c3ccco3)oc3c(C)cccc3c2=O)cc1 | 7.6% | -11.5% | nt
Cc1ccc(NC(=O)CCCc2ccccc2)nc1 | 27.5% | ? | 0.6%
CC(C)(C)C1CCC(C(=O)OCC(=O)c2ccc[nH]2)CC1 (centres undefined) | -9.6% | -31.5% | -1.8%
CC1=CCC(C(=O)O)C(C(=O)Nc2ccc(-c3nc4ccc(C)cc4s3)cc2)C1 (centres undefined) | -22.1% | -20.4% | nt

Assay outcomes as filed in PubChem.
